We go through 19 molecules from PubChem BioAssay (EPA / NIEHS).

Results filed as inconclusive are left out. Calls of active or inactive are those of the source. The calls were made as follows: active = hit-call score of the fitted dose curve at least 0.9, where 1 is the maximum; inconclusive = response in the unintended direction; inactive = score below 0.9.

The nature of assay [1]: TOX21_p53_BLA_p2_viability: Viability Assessment in the Tox21 HCT-116 p53 Agonism Beta-lactamase Assay, Phase 2 (AID 2283591).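 Also: compound exposure lasted 16 h at 37 °C; actives lower the ATP signal meaning cytotoxicity.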 The gist of the method:
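Cytotoxicity readout: CellTiter-Glo ATP luminescence, 30 min at room temperature, after the beta-lactamase read. Cells were HCT116 exposed 16 h at 37C to compounds pin-transferred at 217-fold dilution from DMSO stocks.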

The target of assay [2] is Cellular tumor antigen p53 (Homo sapiens) (UniProt P04637). As to the kind of experiment: TOX21_p53_BLA_p2_ratio: Tox21 HCT-116 p53 Agonism Beta-lactamase Assay, Ratio, Phase 2 (AID 2283592). The method in brief: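 DMSO-normalized, positive-direction endpoint derived from the 460 nm/530 nm FRET ratio in HCT116 p53 beta-lactamase reporter cells exposed 16 h at 37C and loaded with CCF4-AM for 2 h.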
Sequence of Cellular tumor antigen p53 (Homo sapiens) (P04637 whole entry, looked up): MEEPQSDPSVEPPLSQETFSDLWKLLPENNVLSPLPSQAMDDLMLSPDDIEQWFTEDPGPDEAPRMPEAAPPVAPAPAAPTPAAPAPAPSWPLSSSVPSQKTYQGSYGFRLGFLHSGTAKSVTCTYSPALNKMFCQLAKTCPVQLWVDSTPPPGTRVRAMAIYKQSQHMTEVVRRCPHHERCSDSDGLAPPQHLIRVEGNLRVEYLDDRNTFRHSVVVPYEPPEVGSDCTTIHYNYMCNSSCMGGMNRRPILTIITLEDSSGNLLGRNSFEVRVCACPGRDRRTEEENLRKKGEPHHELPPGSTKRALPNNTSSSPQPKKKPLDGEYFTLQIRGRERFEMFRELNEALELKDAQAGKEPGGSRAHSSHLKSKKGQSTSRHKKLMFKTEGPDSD

A short description of assay [3]: TOX21_p53_BLA_p3_viability: Viability Assessment in the Tox21 HCT-116 p53 Agonism Beta-lactamase Assay, Phase 3 (AID 2283593).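 Also: cells exposed to compound for 16 h before reading.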 The gist of the method: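 Cellular ATP was quantified by CellTiter-Glo luminescence, read after 30 min at room temperature. Beforehand, HCT116 cells (4000/well) received compound 5 h post-seeding, 217-fold diluted from DMSO, then incubated 16 h at 37C.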

For assay [4], the target named is Cellular tumor antigen p53 (Homo sapiens) (UniProt P04637). As to the kind of experiment: TOX21_p53_BLA_p3_ratio: Tox21 HCT-116 p53 Agonism Beta-lactamase Assay, Ratio, Phase 3 (AID 2283596). The method in brief:
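Cells were seeded at 4000/well, rested 5 h at 37C, then dosed with DMSO compound solutions (217-fold dilution) for 16 h. CCF4-AM substrate was loaded for 2 h at room temperature, and the 460/530 nm emission ratio was fitted for gain of signal versus DMSO.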

The nature of assay [5]: TOX21_p53_BLA_p4_viability: Viability Assessment in the Tox21 HCT-116 p53 Agonism Beta-lactamase Assay, Phase 4 (AID 2283597).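 Also: hits lower the luminescence signal meaning cytotoxicity.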 The gist of the method: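 In this multiplexed secondary endpoint, HCT116 cells (4000 per well, compound at 5 h, 16 h treatment) received CellTiter-Glo after the beta-lactamase read. Luminescence after 30 min RT reflects ATP, and falling signal marks cytotoxicity.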

In assay [6] the target is Cellular tumor antigen p53 (Homo sapiens) (UniProt P04637). The experiment in a line: TOX21_p53_BLA_p5_ratio: Tox21 HCT-116 p53 Agonism Beta-lactamase Assay, Ratio, Phase 5 (AID 2283599). The gist of the method: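 Beta-lactamase reporter ratio (blue 460 nm over green 530 nm, 405 nm excitation) after 2 h CCF4-AM loading, in HCT-116 cells exposed 16 h at 37 C to compounds pinned at 217-fold dilution. Increases relative to DMSO baseline scored.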

Assay [7] can be described thus: TOX21_p53_BLA_p5_viability: Viability Assessment in the Tox21 HCT-116 p53 Agonism Beta-lactamase Assay, Phase 5 (AID 2283600). The gist of the method: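 Here cell health was gauged by ATP levels in wells holding 4000 cells, each treated 16 h with DMSO-delivered compounds at 217-fold dilution; reduced luminescence marked toxicity.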
Assay [8] addresses Cellular tumor antigen p53 (Homo sapiens) (UniProt P04637). As to the kind of experiment: TOX21_p53_BLA_p4_ratio: Tox21 HCT-116 p53 Agonism Beta-lactamase Assay, Ratio, Phase 4 (AID 2283601). The method in brief:
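Signal is the blue/green (460nm/530nm) ratio of cleaved versus uncleaved CCF4-AM substrate, read after 2 h substrate loading. Cells were HCT116 carrying the p53-responsive beta-lactamase reporter, dosed 16 h at 37C, 5% CO2; CellTiter-Glo measured in parallel.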

As a reminder, the AC50 is the concentration giving half of the maximal activity seen.

With `O=C(c1cc2ccccc2o1)N1CCN(Cc2ccccc2)CC1`, the molecule was classed as inactive in assay [1], in assay [2], in assay [3], in assay [4], in assay [5] and in assay [6]. The molecule was called inactive in assay [7] and in assay [8].

Regarding `CCCCCCCCCCCCOCCOCCOCCOCCOCCOCCOCCOCCOCCO`, the concentration at half-maximal activity (AC50) was 31.5 µM (active) in assay [1]; 13.5 µM (active) in assay [2]; 27 µM (active) in assay [3]; 19.7 µM (active) in assay [4]; 20 µM (active) in assay [5]; 36.9 µM (active) in assay [6]. The half-maximal activity concentration (AC50) in assay [7] was 23 µM (active); in assay [8], 37.7 µM (active).

On to `CCC(CC)(CC(=O)Nc1cccc(/C=C/c2nc(C3CCC3)cs2)c1)C(=O)O`, for which the outcome in assay [1], in assay [2], in assay [3], in assay [4], in assay [5] and in assay [6] was inactive. The call in assay [7] and in assay [8] was inactive.

As to `CCCCCCCC(=O)CC[C@@H]1[C@@H](C/C=C\CCCC(=O)OC(C)C)[C@@H](O)C[C@H]1O`, the half-maximal activity concentration (AC50) in assay [1] is 36.2 µM (active); in assay [2], 43.7 µM (active); in assay [3], 43.7 µM (active); in assay [5] it was 23 µM (active); in assay [6], 43 µM (active); in assay [7], 41.9 µM (active). In addition, the AC50 in assay [8] was 43.6 µM (active). Also, the outcome in assay [4] was inactive.

With `CC(O)COC(C)(C)C` (configuration not stated), the outcome in assay [1], in assay [2], in assay [3], in assay [4], in assay [5] and in assay [6] was inactive. Also, the molecule was classed as inactive in assay [7] and in assay [8].

Turning to `CN1[C@@H]2CC[C@H]1CC(OC(=O)C(O)c1ccccc1)C2` (some centres not stated), the call in assay [1], in assay [2], in assay [3], in assay [4], in assay [5] and in assay [6] was inactive. Besides, the call in assay [7] and in assay [8] was inactive.

As to `OCCN1CCN(CCCN2c3ccccc3Sc3ccc(C(F)(F)F)cc32)CC1`, the molecule was classed as inactive in assay [1], in assay [2], in assay [3], in assay [4], in assay [6] and in assay [7]. In addition, the AC50 is 33.5 µM (active) in assay [5] and 40.9 µM (active) in assay [8].

As for `C=C(Nc1ccc(OCC)cc1)Nc1ccc(OCC)cc1`, the molecule was classed as inactive in assay [1], in assay [2], in assay [3], in assay [4], in assay [5] and in assay [6]. The molecule was called inactive in assay [7] and in assay [8].

`CCCCCCCCCCn1cc[n+](CCCCCCCCCC)c1C`: the half-maximal activity concentration (AC50) was 44.2 µM (active) in assay [1]; 18.7 µM (active) in assay [2]; 46.1 µM (active) in assay [3]; 20.1 µM (active) in assay [4]; 57.5 µM (active) in assay [5]; 74.1 µM (active) in assay [6]. Moreover, the AC50 is 75.2 µM (active) in assay [7] and 73.6 µM (active) in assay [8].

Consider `Cc1ccc(O)c(O)c1`, for which the concentration at half-maximal activity (AC50) is 40.8 µM (active) in assay [1]; 41.5 µM (active) in assay [3]; 41 µM (active) in assay [5]; 66 µM (active) in assay [6]; 42 µM (active) in assay [7]. Further, the result in assay [2], in assay [4] and in assay [8] was inactive.

On to `COc1cc(C=C2CCCC(=Cc3ccc(O)c(OC)c3)C2=O)ccc1O`, for which the AC50 was 15.2 µM (active) in assay [1]; 15.5 µM (active) in assay [3]; 27.8 µM (active) in assay [5]; 11.5 µM (active) in assay [6]; 17 µM (active) in assay [7]. Also, the result in assay [2], in assay [4] and in assay [8] was inactive.

Regarding `COc1cc2c(cc1OC)-c1cc(=Nc3c(C)cc(C)cc3C)n(C)c(=O)n1CC2`, the AC50 was 39 µM (active) in assay [1]; 35.6 µM (active) in assay [2]; 33.4 µM (active) in assay [3]; 36.7 µM (active) in assay [4]; 36 µM (active) in assay [5]; 41.3 µM (active) in assay [6]. Besides, the AC50 in assay [7] was 32.7 µM (active); in assay [8] it was 36.6 µM (active).

Take `OCC(O)[C@@H](O)[C@H](O)[C@H](O)CO[C@H]1O[C@H](CO)[C@@H](O)[C@H](O)[C@H]1O` (some centres not stated): the molecule was called inactive in assay [1], in assay [2], in assay [3], in assay [4], in assay [5] and in assay [6]. The call in assay [7] and in assay [8] was inactive.

Consider `NC(=O)C(c1ccccc1)(c1ccccc1)[C@@H]1CCN(CCc2ccc3c(c2)CCO3)C1`, for which the result in assay [1], in assay [2], in assay [3], in assay [4], in assay [5] and in assay [6] was inactive. Moreover, the outcome in assay [7] and in assay [8] was inactive.

Consider `c1cc(OCC2CO2)cc(OCC2CO2)c1` (configuration not stated), for which the molecule was classed as inactive in assay [1], in assay [5] and in assay [7]. Also, the AC50 in assay [2] is 14.3 µM (active); in assay [3], 70.3 µM (active); in assay [4], 20.4 µM (active); in assay [6], 14.3 µM (active); in assay [8], 63.2 µM (active).

Consider `CC12CCC(C[N+](C)(CCC[N+](C)(C)C)C1)C2(C)C` (configuration not stated), for which the result in assay [1], in assay [2], in assay [3], in assay [4], in assay [5] and in assay [6] was inactive. For the same molecule, the result in assay [7] and in assay [8] was inactive.

With `O=C1C(=O)c2ccccc2C(O)=C1C1CCC(c2ccc(Cl)cc2)CC1` (configuration not stated), the outcome in assay [1], in assay [3], in assay [5], in assay [7] and in assay [8] was inactive. In addition, the AC50 in assay [2] was 10.3 µM (active); in assay [4], 1.61 µM (active); in assay [6], 10.3 µM (active).

With `Nc1cnn([C@@H]2O[C@H](CO)[C@@H](O)[C@H]2O)c(=O)n1`, the outcome in assay [1], in assay [3], in assay [5] and in assay [7] was inactive. Also, the half-maximal activity concentration (AC50) in assay [2] was 3.04 µM (active); in assay [4], 2.28 µM (active); in assay [6] it was 6.26 µM (active); in assay [8] it was 1.34 µM (active).

In the case of `COc1cc(NS(C)(=O)=O)ccc1Nc1c2ccccc2nc2ccccc12`, the half-maximal activity concentration (AC50) was 12.8 µM (active) in assay [1]; 7.65 µM (active) in assay [2]; 15.1 µM (active) in assay [3]; 8.11 µM (active) in assay [4]; 25.6 µM (active) in assay [5]; 22.1 µM (active) in assay [6]. Besides, the figures for the AC50 in assay [7] and in assay [8] were 33.6 µM (active) and 1.36 µM (active), respectively.
